Measured values reported in PubChem BioAssay (Tox21).
Values joined by “and” are separate entries in the source; they are usually repeats but may differ in a detail not shown here. Equal entries are not always repeated. Inconclusive results are not listed. A call without a number means that no potency is given here. Where a structure was tested more than once in an assay, its records may differ in their call. Active and inactive are the calls of the source. Unless noted, calls come from the whole dose curve; as a rule, active = well fitted curve in the direction sought with a large enough effect in the repeat runs; inconclusive = weak or mixed curves; inactive = no such curve, though single readings can be large; an effect the other way counts as inactive or inconclusive.

What was measured:
[1] = qHTS assay to identify small molecule agonists of the hypoxia (HIF-1) signaling pathway - cell viability counter screen (AID 1224844; calls by dose curve; note: nearly all actives have a fitted effect of over 50% in size; note: potency is the fitted concentration of half-maximal effect)
In short: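 CellTiter-Glo luminescence read-out, 30 min RT, taken in the same wells as the beta-lactamase HRE reporter assay; HRE-bla ME-180 cells, 0.5% dialyzed FBS, 17 hr compound treatment at 37C, 5% CO2.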

[2] = qHTS assay to identify small molecule agonists of H2AX (AID 1224845; active = well fitted activation curve with a large enough effect in the signal ratio in the repeat runs, not every such curve was filed as active; the % refers to the signal ratio)
In short: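 Phospho-H2AX Ser139 measured by HTRF (ex 320 nm; em 665 and 620 nm) after 24 hr antibody incubation. Compounds, 15 concentrations, 0.76% DMSO, were applied to CHO-K1 cells for 3hr at 37C before lysis.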

[3] = qHTS assay to identify small molecule agonists of the hypoxia (HIF-1) signaling pathway (AID 1224846; active = well fitted activation curve with a large enough effect in the signal ratio in the repeat runs, not every such curve was filed as active; the % refers to the signal ratio)
In short: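 Beta-lactamase FRET read-out (CCF4-AM substrate) from ME-180 cells carrying an HRE-driven bla reporter, after 17 hrs compound exposure at 37C/5% CO2. Cells were seeded at 2,000 per well in 0.5% dialyzed FBS medium and preincubated 5 hrs.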

[4] = qHTS assay to identify small molecule agonists of H2AX - cell viability counter screen (AID 1224847; calls by dose curve; note: top concentration of the series differs between compounds; nearly all actives have a fitted effect of over 30% in size)
In short: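 Wild-type CHO-K1 cells (10% FBS medium) were plated overnight at 37C, exposed to compounds at 15 concentrations for 3 hr at 37C (0.76% DMSO final), and viability was read as CellTiter-Glo luminescence after 30 min at room temperature.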

[5] = qHTS assay to identify small molecule antagonists of the estrogen related receptor (ERR) signaling pathway from Tox21 library (AID 1224848); note: nearly all actives have a fitted effect of over 50% in size; note: potency is the fitted concentration of half-maximal effect
In short: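 Luciferase luminescence (ONE-Glo, 30 min room temperature) was the read-out. Cells of the NTP-supplied ERR line, 2,000 per well, were given 6 h at 37 C before compound addition in DMSO and 18 h exposure at 37 C.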

[6] = qHTS assay to identify small molecule agonists of the estrogen related receptor (ERR) signaling pathway from Tox21 library (AID 1224849; calls by dose curve; note: nearly all actives have a fitted effect of over 15% in size); conditions: ERR reporter cell line, ONE-Glo luciferase, 18 h
In short: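 Luminescence readout (ONE-Glo, 30 min RT) after 18 h compound exposure at 37 C of NTP-supplied ERR reporter cells; cells were plated 6 h before compound addition by pin tool.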

[7] = qHTS RealTime-Glo MT Cell Viability Assay in HepG2 cells - 24 hour (AID 1224867); note: nearly all actives have a fitted effect of over 50% in size
In short: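 Cells + NanoLuc/prosubstrate dispensed (600 cells/well) → 5 h at 37 C/5% CO2 → compounds in DMSO transferred → 40 h incubation at 37 C, luminescence read at 0, 8, 16, 24, 32, 40 h.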

[8] = qHTS RealTime-Glo MT Cell Viability Assay in HEK293 cells - 32 hour (AID 1224868); note: nearly all actives have a fitted effect of over 50% in size; note: potency is the fitted concentration of half-maximal effect
In short: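 Tox21 10K qHTS, HEK293, 600 cells/well, RealTime-Glo reagent co-dispensed with cells; 5 h preincubation, compound by pintool, 37 C, luminescence at 0–40 h.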

[9] = A CellTox Green Cytotoxicity Assay to monitor cytotoxicity in HEK293 cells - 0 hour (AID 1224869); note: nearly all actives have a fitted effect of over 50% in size
In short: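 Read-out: fluorescence of a cell-impermeant cyanine dye staining DNA of dead cells, proportional to cytotoxicity. HEK293, 600 cells/well with reagent, compound (23 nL DMSO) added after 5 h; reads at 0, 8, 16, 24, 32, 40 h.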

[10] = qHTS RealTime-Glo MT Cell Viability Assay in HepG2 cells - 40 hour (AID 1224870); note: nearly all actives have a fitted effect of over 50% in size
In short: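 Real-time viability: cells seeded at 600 per well together with NanoLuc and cell-permeant prosubstrate, compounds added after 5 h incubation. Luminescence tracked at 0, 8, 16, 24, 32 and 40 h of exposure.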

SMILES | Potency [1] | Potency [2] | outcome [3] | Potency [4] | Potency [5] | activity change, positive = activation ([6]; at 92.4 µM (top of the series)) | Potency [7] | Potency [8] | Potency [9] | Potency [10] | activity change, positive = activation ([6]; at 42.5 µM (top of the series)) | activity change, negative = cytotoxicity [1]
O=C1OC(=O)c2c(Cl)c(Cl)c(Cl)c(Cl)c21 | inactive | inactive | inactive | inactive | inactive | -24.8% (inactive) | inactive | inactive | inactive | inactive | – | –
OB(O)O | inactive | inactive | inactive | inactive | inactive | 4.58% (inactive) and 4.55% (inactive) | inactive | inactive | inactive | inactive | – | –
CCCCC(CC)COC(=O)c1ccc(C(=O)OCC(CC)CCCC)cc1 (configuration not stated) | inactive | inactive | inactive | inactive | inactive | -0.0437% (inactive) | inactive | inactive | inactive | inactive | – | –
NCCNCCNCCN | inactive | inactive | inactive | inactive | inactive | – | inactive | inactive | inactive | inactive | 0.597% (inactive) | –
CC(=O)OCc1ccc2c(c1)OCO2 | inactive | inactive | inactive | inactive | inactive | -6.11% (inactive) and 0.823% (inactive) | inactive | inactive | inactive | inactive | – | –
OC[C@H]1O[C@@H](Oc2ccc(O)cc2)[C@H](O)[C@@H](O)[C@@H]1O | inactive | inactive | inactive | inactive | inactive | 7.42% (inactive) | inactive | inactive | inactive | inactive | 7.9% (inactive) | –
COc1ccc2cc3[n+](cc2c1OC)CCc1cc2c(cc1-3)OCO2 | inactive | inactive | inactive | inactive | 976 nM (active) and 3.35 µM (active) | -64.1% (inactive) | inactive | 4.93 µM (active) and 10.7 µM (active) | inactive | inactive | -43.6% (inactive) | –
O=C1CCCCCCCCCCC1 | inactive | inactive | inactive | inactive | – | – | inactive | inactive | inactive | inactive | – | –
O=C(Cl)c1ccc(C(=O)Cl)cc1 | inactive | inactive | inactive | inactive | – | – | inactive | inactive | inactive | inactive | – | –
CC(COCC(C)OC(=O)c1ccccc1)OC(=O)c1ccccc1 (configuration not stated) | inactive | inactive | inactive | inactive | inactive | -2.03% (inactive) and -5.66% (inactive) | inactive | – | inactive | inactive | – | –
CC1(C)[C@@H](O[C@H]2O[C@H](C(=O)O)[C@@H](O)[C@H](O)[C@H]2O[C@@H]2O[C@H](C(=O)O)[C@@H](O)[C@H](O)[C@H]2O)CC[C@]2(C)[C@H]3C(=O)C=C4[C@@H]5C[C@@](C)(C(=O)O)CC[C@]5(C)CC[C@@]4(C)[C@]3(C)CC[C@@H]12 | inactive | inactive | inactive | inactive | inactive | – | inactive | inactive | inactive | inactive | 2.2% (inactive) and 1.06% (inactive) | –
CCCCCCCC(=O)O | inactive | inactive | inactive | inactive | – | – | inactive | inactive | inactive | inactive | – | –
COCN(COC)c1nc(N(COC)COC)nc(N(COC)COC)n1 | inactive | inactive | inactive | inactive | inactive | -2.4% (inactive) and 4.33% (inactive) | inactive | inactive | inactive | inactive | – | –
O=C1O[C@H]([C@H](O)CO)C(O)=C1O | inactive | inactive | inactive | inactive | – | – | inactive | inactive | inactive | inactive | – | –
CC(=O)Nc1ccc(CC(=O)O)cc1 | inactive | inactive | inactive | inactive | inactive | 9.59% (inactive) | inactive | inactive | inactive | inactive | -1.58% (inactive) | –
CCCOCC(C)O (configuration not stated) | inactive | inactive | inactive | inactive | inactive | 5.9% (inactive) and 6.38% (inactive) | inactive | inactive | inactive | inactive | – | –
OCCOCCOCCOCCOCCO | inactive | inactive | inactive | inactive | inactive | 2.04% (inactive) and 4.48% (inactive) | inactive | inactive | inactive | inactive | – | –
CC1=CC(=O)CC(C)(C)C1 | 4.49 µM (active) and inactive | inactive | inactive | inactive | 14.1 µM (active) and inactive | -82.9% (inactive) and 7.49% (inactive) | inactive | inactive | inactive | inactive | – | –

SMILES | Potency [1] | Potency [2] | outcome [3] | Potency [4] | Potency [5] | activity change, positive = activation ([6]; at 92.4 µM (top of the series)) | Potency [7] | Potency [8] | Potency [9] | Potency [10] | activity change, positive = activation ([6]; at 42.5 µM (top of the series)) | activity change, negative = cytotoxicity [1]
CCCCCCCCCCCC(=O)N(C)CC(=O)O | – | inactive | inactive | inactive | – | – | inactive | inactive | inactive | inactive | – | 0.126% [at 6.97 µM] (inactive)
CCCN(CCC)C(=O)SCC | inactive | inactive | inactive | inactive | – | – | inactive | inactive | inactive | inactive | – | –
C=CC(C)(C)C | inactive | inactive | inactive | inactive | inactive | 1.24% (inactive) and -3.33% (inactive) | inactive | inactive | inactive | inactive | – | –
CCCCCCC(=O)O | inactive | inactive | inactive | inactive | inactive | 5.44% (inactive) and -1.64% (inactive) | inactive | inactive | inactive | inactive | – | –
COc1cc(NC(=O)CC(C)=O)c(OC)cc1Cl | inactive | inactive | inactive | inactive | inactive | -16.1% (inactive) and -21.5% (inactive) | inactive | inactive and 11 µM (active) | inactive | inactive | – | –
CC(=O)OC[C@H]1O[C@@](COC(C)=O)(O[C@H]2O[C@H](COC(C)=O)[C@@H](OC(C)=O)[C@H](OC(C)=O)[C@H]2OC(C)=O)[C@@H](OC(C)=O)[C@@H]1OC(C)=O | inactive | inactive | inactive | inactive | – | – | inactive | inactive | inactive | inactive | – | –
C1CCCNCC1 | inactive | inactive | inactive | inactive | inactive | 1.64% (inactive) and -2.2% (inactive) | inactive | inactive | inactive | inactive | – | –
CC(=O)OC(C)(C)C1CC=C(C)CC1 (configuration not stated) | inactive | inactive | inactive | inactive | inactive | 5.97% (inactive) and -1.38% (inactive) | inactive | inactive | inactive | inactive | – | –
N#CCC(=O)O | inactive | inactive | inactive | inactive | inactive | 4.35% (inactive) and -0.59% (inactive) | inactive | inactive | inactive | inactive | – | –
CC1(C)C(=O)N(Cl)C(=O)N1Cl | inactive | inactive | inactive | inactive | – | – | inactive | inactive | inactive | inactive | – | –
CC(=O)OCCC(C)C | inactive | inactive | inactive | inactive | inactive | 1.01% (inactive) and 5.99% (inactive) | inactive | inactive | inactive | inactive | – | –
COC(=O)OC | inactive | inactive | inactive | inactive | inactive | 8.59% (inactive) and 5.73% (inactive) | inactive | inactive | inactive | inactive | – | –
COc1c2ccoc2cc2oc(=O)ccc12 | inactive | inactive | inactive | inactive | – | – | inactive | inactive | inactive | inactive | – | –
C=C1C[C@]23C[C@@]1(O)CC[C@H]2[C@@]12C=C[C@H](O)[C@@](C)(C(=O)O1)[C@H]2[C@@H]3C(=O)O | inactive | inactive | inactive | inactive | inactive | 4.32% (inactive) and 5.25% (inactive) | inactive | inactive | inactive | inactive | – | –
Cc1cc(C)c(O)c(C)c1 | inactive | inactive | inactive | inactive | inactive | 10.5% (inactive) and 2.09% (inactive) | inactive | inactive | inactive | inactive | – | –
Nc1cccc(C(F)(F)F)c1 | inactive | inactive | inactive | inactive | inactive | 2.57% (inactive) and 2.05% (inactive) | inactive | inactive | inactive | inactive | – | –
OCC(CO)(CO)CO | inactive | inactive | inactive | inactive | – | – | inactive | inactive | inactive | inactive | – | –
CC(C=O)Cc1ccc(C(C)(C)C)cc1 (configuration not stated) | inactive | inactive | inactive | inactive | inactive | -5.89% (inactive) and -7.2% (inactive) | inactive | inactive | inactive | inactive | – | –
